# Assay results: PubChem BioAssay (NCI)
# The panel holds about 79,000 compounds, 15% with a hit somewhere; the sample as a whole holds those more often. Values without a mark were called inactive. Active and inactive are the calls of the source. Rule as the data show it: active = growth inhibition above about 70%; inactive = the rest.
# What was measured:
# [1] = NCI Yeast Anticancer Drug Screen. Data for the rad50 strain (AID 155);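 also: 0% = growth of vehicle-only cultures of the same strain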; conditions: S. cerevisiae rad50 strain growth inhibition; at 50.0 µM; stronger effect = higher value
# In short: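 DNA repair mutant yeast, compound exposure, growth read-out; inhibition is taken relative to vehicle.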
# [2] = NCI Yeast Anticancer Drug Screen. Data for the mec2-1 strain (AID 157); conditions: S. cerevisiae mec2-1 strain, at 50.0 µM, stronger effect = higher value
# In short: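 Strain: mec2-1 (DNA repair/cell cycle alteration). Compound exposure, then growth measured; inhibition expressed relative to vehicle.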
# [3] = NCI Yeast Anticancer Drug Screen. Data for the sgs1 mgt1 strain (AID 161);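 also: 0% = growth of cultures given vehicle only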; conditions: S. cerevisiae sgs1 mgt1 strain, at 50.0 µM, stronger effect = higher value
# In short: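 Mutant yeast exposed to compound; growth scored against vehicle-only wells.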
# [4] = NCI Yeast Anticancer Drug Screen. Data for the cln2 rad14 strain (AID 165);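 also: 0% = growth equal to vehicle treated cultures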; conditions: S. cerevisiae cln2 rad14 strain, at 50.0 µM, stronger effect = higher value
# In short: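 Compounds are applied to the cln2 rad14 yeast strain, and growth is then compared with that of vehicle-treated cultures to give inhibition.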
# [5] = NCI Yeast Anticancer Drug Screen. Data for the bub3 strain (AID 167); conditions: S. cerevisiae bub3 mutant strain, at 50.0 µM, stronger effect = higher value
# In short: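 In this screen, a yeast mutant lacking normal mitotic checkpoint function is challenged with compound. Relative growth versus vehicle gives the inhibition value.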
# [6] = NCI Yeast Anticancer Drug Screen. Data for the mlh1 rad18 strain (AID 175); conditions: S. cerevisiae mlh1 rad18 strain growth inhibition; at 50.0 µM; stronger effect = higher value
# In short: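 Read-out is yeast growth inhibition, calculated against vehicle-only controls. The compound was applied to a strain engineered with DNA damage repair alterations.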
Compound,growth inhibition [1],growth inhibition [2],growth inhibition [3],growth inhibition [4],growth inhibition [5],growth inhibition [6]
CCCCCCCCCCCC[N+](C)(C)Cc1cc(=O)c(O)co1,71.7% (active),43.6%,74.1% (active),78.8% (active),65%,27.2%
O=S(=O)(CCl)Nc1ccncc1,-16.6%,-9.6%,-25.6%,-77.2%,3.1%,-16.8%
Cc1ccc(Nc2ncnc3sc(SCc4ccccc4)nc23)cc1,-34.5%,-20.4%,-24.2%,3.75%,-24.6%,-28.1%
CC(C)C(Nc1ncnc2nc[nH]c12)C(=O)O (stereo unspecified),-25.6%,-15.2%,-6.65%,-35.2%,-23.2%,-16.9%
Nc1cc(Cl)c([N+](=O)[O-])cc1O,6.2%,18.4%,5.55%,-66.2%,5.05%,-12%
Clc1cccc2[nH]c(-c3ccncc3)nc12,-18.1%,-15.1%,-15.4%,-10.8%,2.95%,-5.75%
Cc1cc(Nc2ccc(S(=O)(=O)O)c3cc(S(=O)(=O)O)cc(S(=O)(=O)O)c23)c2ccccc2n1,-14.1%,4.3%,3.2%,-10.9%,6%,8.7%
C[N+](C)(C)CCOc1cccc(Br)c1,9.8%,14.5%,21.6%,29.8%,11.7%,23.9%
Cc1cccc[n+]1CC(=O)c1ccc(Cl)cc1,-8.05%,3.25%,1.05%,-44.8%,-4%,3.65%
C/C=C(\C)C(C#N)(CCCC)C(=O)OCC (stereo unspecified),0.3%,-17.2%,-6.35%,-14.7%,-25.4%,-24.2%
O=C(Cc1ccccc1)NCO,2.95%,6.35%,-9.6%,-52.4%,-3.5%,4.6%
NCCCCCC(N)=O,45%,32.5%,38.8%,21.2%,33.5%,33.1%
O=c1c2ccccc2c2nccn2c2ccccc12,13.8%,3%,19.1%,-9.1%,-0.3%,-5.25%
CSC(C(O)C(O)C(O)C(O)CO)n1cnc2c(=S)nc[nH]c21 (stereo unspecified),1.1%,5.7%,5.75%,19.6%,11.3%,9%
CSc1ccc(N=Cc2ccccc2O)cc1,11.2%,-40%,22.2%,15.1%,8.85%,19.4%
CC(=O)OCC1OC(n2c(Br)nc3c(N)ncnc32)C2OC(C)(C)OC12 (stereo unspecified),14.3%,6.2%,16.4%,-2.7%,1.3%,-6.55%
Cc1ccc(S(=O)(=O)CCC(=O)c2ccc([N+](=O)[O-])cc2)cc1,9.35%,20.1%,14.8%,6.65%,3.05%,16.9%
Cc1noc2c1NC(=O)OCC2,2.9%,1.45%,-3.85%,-2%,10.6%,-15.1%
COc1cc(NS(=O)(=O)c2ccc(C)cc2)c2c(c1N)C(=O)c1ccccc1C2=O,-3.4%,-8.15%,-4.1%,5.35%,5.55%,-1.05%
Cc1ccc(N2C3=C(CC4=C2CC(C)(C)CC4=O)C(=O)CC(C)(C)C3)cc1,-29.6%,-25.1%,-21.1%,-15.9%,-33.8%,-24.9%
CCOC(=O)/C=C\C(=O)OCC,29.7%,2.55%,9.35%,10%,9.95%,-1.1%

Compound,growth inhibition [1],growth inhibition [2],growth inhibition [3],growth inhibition [4],growth inhibition [5],growth inhibition [6]
N#CC(CCc1nc(N)nc(N)n1)(CCc1nc(N)nc(N)n1)c1ccccc1,-6.7%,-19.1%,1.9%,-45.7%,-1.2%,-14.9%
Nc1cnc2c(c1)c(=O)nc1n2CCS1,-0.45%,9.65%,6.6%,5.3%,0.5%,-27.1%
N#Cc1c(-c2ccccc2)cc(-c2ccccc2)n(C2OCC(O)C(O)C2O)c1=S (stereo unspecified),5.1%,30.6%,31.5%,-7.45%,3.15%,-0.05%
CCCCN1CSC(=S)N(CCCC)C1,39.5%,45.5%,59.2%,-10.4%,51.4%,37%
CC1(C)CC(=O)C(/C=N/C(=S)NCCc2ccccc2)=C(O)C1,-22.8%,-53.4%,-21.3%,-2.85%,-14.8%,-7.6%
Nc1nc(NCCO)c(N=O)c(=O)[nH]1,5.1%,-4.1%,-2.3%,13.4%,10.1%,13.4%
CC(=O)c1ccccc1C(=O)O,6.05%,7.45%,-6.65%,7.6%,6.25%,-9.55%
CCN(CC)CCCC(C)Nc1c2cc(OC)cc(C)c2nc2c(C)c(Cl)ccc12 (stereo unspecified),21.6%,50.6%,13.8%,19.2%,4.35%,29.4%
CC(C)CC(C)Cc1ccncc1 (stereo unspecified),0.4%,1.65%,24.8%,11.8%,-1.65%,-5%
C/C(=N/Nc1ccc([N+](=O)[O-])cc1[N+](=O)[O-])C1=CCCCC1,-0.2%,-1.35%,-0.95%,-4.8%,3.15%,-4.85%
CC(C)CCCC(C)C1CCC2C3CCC4=CCCCC4(C)C3CCC12C (stereo unspecified),4.6%,33%,27.8%,33.1%,2.45%,50.7%
O=C(NNC1=NCCCCN1)Nc1ccc(Cl)cc1,20.9%,6.8%,26.4%,7.4%,16.6%,5.95%
O=C(NCCCN(CCCCN(CCCNC(=O)C(F)(F)F)Cc1ccc2ccccc2c1)Cc1ccc2ccccc2c1)C(F)(F)F,83.4% (active),87.3% (active),88.5% (active),88.2% (active),87% (active),92.5% (active)
CCc1nc(N)nc(N)c1-c1ccc(NC(C)c2ccccc2)c([N+](=O)[O-])c1 (stereo unspecified),13.6%,-8.4%,14.5%,-1.1%,9.1%,-7.6%
Cc1cccc(C(C)(C)C)c1NC(=O)/C(Cc1nc2ccc([N+](=O)[O-])cc2[nH]c1=O)=N/NC(=O)C[N+](C)(C)C,6.4%,-10.4%,-9.1%,-17.4%,-18.9%,-22.6%
O=C(CO)CC(=O)C(=O)Nc1nc([N+](=O)[O-])cs1,-18.1%,-31.8%,21%,7.9%,-16.1%,-21.5%
CC1=C(c2cc(C(=O)Nc3cccc(C(F)(F)F)c3)nc(NC#N)n2)Sc2ccccc2N1,17.4%,1.2%,-3.2%,-2.85%,2.7%,11.8%
Clc1nncc2sc(-c3ccccc3)nc12,20.9%,-1.7%,28.1%,17.4%,18.3%,-18.3%
CC(C(=O)O)c1ccc(-n2nnc3c(=O)[nH][nH]c(=O)c32)cc1 (stereo unspecified),-16.2%,-8.4%,-12.6%,-17.3%,2.8%,-5.7%
CCCC(C)C(=O)O (stereo unspecified),23.1%,-1.95%,4%,23.1%,28.8%,19.9%
